Laboratory results reported in PubChem BioAssay AID588676 (Johns Hopkins Ion Channel Center, 2011).
Screen size: about 310,000 compounds; about 3,900 (1.3%) were called active.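 The calls were made as follows: active = calcium-response B-score plate-corrected more than 3 library SD below zero, starting fluorescence within 5 deviations, no agonist response on first addition; inactive = the rest.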 What follows is part of a selection rich in actives, with near analogues and random picks from the rest.

Biological target: Mas-related G-protein coupled receptor member X1 (Homo sapiens) (UniProt Q96LB2)
Test: antagonists of human MrgX1 receptor, primary screen, HEK293 cells, Fluo-4 calcium flux (AID 588676);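 as to B-score: peak minus trough fluorescence over baseline after final BAM8-22 challenge near maximal dose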
Details: Fluo-4, BAM8-22 antagonism, at 10 µM; stronger effect = lower value

Sequence of Mas-related G-protein coupled receptor member X1 (Homo sapiens) (Q96LB2 whole entry, looked up): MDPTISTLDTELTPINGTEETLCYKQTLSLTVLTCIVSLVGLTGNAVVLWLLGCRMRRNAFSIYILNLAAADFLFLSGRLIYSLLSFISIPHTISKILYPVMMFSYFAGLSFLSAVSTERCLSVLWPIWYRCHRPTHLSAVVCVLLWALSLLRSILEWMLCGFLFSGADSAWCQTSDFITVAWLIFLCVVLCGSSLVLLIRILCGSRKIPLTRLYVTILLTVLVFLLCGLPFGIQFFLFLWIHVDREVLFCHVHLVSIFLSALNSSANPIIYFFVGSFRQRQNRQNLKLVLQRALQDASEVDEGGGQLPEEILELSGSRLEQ

| SMILES | B-score |
| --- | --- |
| CCN1CC=C2C(C#N)=C(N)C(C#N)(C#N)[C@H](c3ccoc3)[C@H]2C1 | inactive |
| C[C@@H](NC(=O)OC(C)(C)C)c1nnc(S(=O)(=O)Cc2ccccc2)o1 | inactive |
| COc1ccc(S(=O)(=O)N2CCC(C(=O)NCCC(=O)NCc3cccc(OC)c3)CC2)cc1 | inactive |
| CCn1ccnc1CN(C)C(=O)c1cc(COc2ccc(Cl)cc2OC)on1 | inactive |
| CC(=O)c1c(C)[nH]c(C(=O)NCCCN2CCCC2)c1C | inactive |
| CC(=O)c1c(C)[nH]c(=S)c(C#N)c1-c1ccc(F)cc1 | inactive |
| CCN(CC(=O)Nc1cc(Cl)ccc1C)C(=O)CSCc1ccc(C)cc1 | inactive |
| COc1ccc([N+](=O)[O-])cc1NC(=O)COC(=O)/C=C/c1ccco1 | -24.1 (active) |
| O=C(NC1CCCCC1)C1c2ccccc2C(=O)N1Cc1ccco1 (centres undefined) | -7.6 (active) |
| CC(C)(C)c1ccc(C(CC(=O)O)NS(=O)(=O)Cc2ccccc2)cc1 (centres undefined) | inactive |
| Cn1nc(C(F)(F)F)cc1-c1ccc(/C=C(\C#N)C(=O)c2cccc(C(F)(F)F)c2)s1 | inactive |
| CCOc1ccc(NC(=O)CCNC(=O)c2ccc(Br)cc2)cc1 | -4.98 (active) |
| Cc1ccc(S(=O)(=O)NCCSc2ccccc2)cc1[N+](=O)[O-] | inactive |
| CN1C(CC(=O)Nc2ccc(Br)cc2)c2ccccc2CC1(C)C (centres undefined) | -5.82 (active) |
| Cc1ccc(C(c2nnnn2CS(=O)(=O)c2ccc(C)cc2)N2CCC(C)CC2)cc1 (centres undefined) | inactive |
| CC(=O)Nc1ccc(OC(=O)COc2ccc(Br)cc2)cc1 | -4.53 (active) |
| [O-][n+]1onc2c1CCc1[nH]c(-c3ccccc3)nc1-2 | inactive |
| O=C(COC(=O)c1cc(-c2cccs2)nn1-c1ccccc1)Nc1cc([N+](=O)[O-])ccc1Cl | inactive |
| COc1ccc(S(=O)(=O)N2CCOCC2)c(C)c1C | -6.44 (active) |
| Cc1cc(C(=O)NC2CCCc3c2cnn3-c2cccc(C)c2C)c(C)o1 (centres undefined) | inactive |
| Cc1nn(-c2ccccc2)c(C)c1NC(=O)CCl | inactive |
| O=C(Cc1c(F)cccc1Cl)Nc1ccc(-n2cnnn2)cc1 | inactive |
| C=C(C)C1CC=C(C)/C(=N/NC(=O)CCCNc2cccc(C)c2)C1 (centres undefined) | inactive |
| CCN(CC)S(=O)(=O)c1ccc(N(C)Cc2cccc(OC)c2OC)nc1 | inactive |
| COCC(=O)Nc1ccc(Br)cc1 | inactive |

| SMILES | B-score |
| --- | --- |
| COCCCN(C(=O)Cn1ncc2c(=O)oc3ccc(C)cc3c21)C(C)c1ccncc1 (centres undefined) | -9.22 (active) |
| O=C(NNC(=O)c1csc(-c2cccnc2)n1)Nc1ccc(Cl)cc1 | inactive |
| NC1=NC(=O)C2(COC(c3ccccc3Cl)OC2)S1 (centres undefined) | inactive |
| COc1ccc(OCCCC(=O)OC(C)C(=O)Nc2ccccc2[N+](=O)[O-])cc1 (centres undefined) | inactive |
| Clc1ccc(-c2nnc(-c3ccccc3)nc2N2CCSCC2)cc1 | inactive |
| CCOC(=O)c1cn(Cc2cccc(C)c2)nn1 | -5.74 (active) |
| CCN(CC)C(=O)CSc1nnc(CNc2ccc(F)cc2)n1Cc1ccco1 | inactive |
| O=C(Nc1ccc(Cl)cc1)C1c2cccc[n+]2CC(=O)N1Cc1ccc2c(c1)OCO2 (centres undefined) | -6.48 (active) |
| CC(=O)c1cccc(NC(=S)N2CCCC2)c1 | inactive |
| CCCOc1ccc(N2C(=O)CC(N(CCc3ccc(S(N)(=O)=O)cc3)C(C)=O)C2=O)cc1 (centres undefined) | inactive |
| CCOC(=O)c1c(S(=O)(=O)Nc2cccc(Cl)c2)c(C)n(C)c1C | inactive |
| O=C(CSc1c2c(nc3ccc(Cl)cc13)CCCC2)NCc1ccco1 | -6.85 (active) |
| O=C1CSC(=S)N1c1ccc(Cl)c(Cl)c1 | inactive |
| CC(=O)Nc1ccc(NC(=O)COc2ccc(S(=O)(=O)NC(C)c3ccccc3)cc2)cc1 (centres undefined) | inactive |
| CCOC(=O)CNC(=O)CSc1ncccc1-c1nc2ccccc2[nH]1 | inactive |
| CCOC(=O)c1c(NC(=O)CCl)sc(C(=O)N(CC)CC)c1C | inactive |
| Cc1ccc(NC(=O)CN2CCC3(O)CCCCC3C2c2ccc3c(c2)OCO3)c(C)c1 (centres undefined) | inactive |
| CCOc1ccccc1C1CC(c2ccc(Cl)cc2)Nc2nc(N)nn21 (centres undefined) | -7.74 (active) |
| Cc1cccc(N(C(=O)c2csnn2)C(C(=O)NCc2ccccc2)c2ccncc2)c1 (centres undefined) | inactive |
| COc1ccc(N2CCN(CCCNC(=O)C3CCN(S(=O)(=O)N4CCOCC4)CC3)CC2)cc1 | inactive |
| Cc1c(C)c(C)c(S(=O)(=O)NCCc2ccccn2)c(C)c1C | inactive |
| CC(=O)Nc1ccc(S(=O)(=O)N2CCC(C(=O)N[C@@H](Cc3ccccc3)C(=O)O)CC2)cc1 | inactive |
| O=[N+]([O-])c1ccc(NC(=S)N2CCN(c3ccccn3)CC2)cc1 | inactive |
| Cc1cc([N+](=O)[O-])ccc1NCc1cccc([N+](=O)[O-])c1 | inactive |
